High-throughput results from PubChem BioAssay.
Only some compounds are listed: those with a hit (about 3.8% of all), similar ones and a draw of the others.
HT1080 IDH1KD tx: qHTS for induction of synthetic lethality in tumor cells producing 2HG: qHTS for the HT-1080-IDH1KD cell line | hit rate 2% among 360,000 | AID 686971, 2013 | HT-1080 IDH1 knockdown viability, ATP luminescence, 48 h | Potency, µM (series often up to 46.1 µM), for the others: at the highest dose activity, negative = toxicity, hits mostly cytotoxic;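 note: 0% = DMSO wells and -100% = cell-free medium wells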
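After a 2 h attachment period, IDH1KD HT-1080 cells took pin-transferred compound for 48 h at 37 °C; ATP-based luminescence after 10 min room-temperature reagent incubation reported viability.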
TGFb inhibitor: qHTS for Inhibitors of TGF-b. Potency, µM (top dose mostly 46.1 µM), for inactives: at the top dose activity, negative = inhibition, hits mostly inhibitors. hit rate 1.2% among 410,000. HepG2 CAGA-GFP TGF-b/SMAD3 reporter, GFP fluorescence, 18 h; TGF-beta stimulated, 500 pg/mL final. AID 588855, 2011; note: % is set by controls: 0 for no effect and ±100 for the full control effect; nearly all actives have a fitted effect of over 65% in size
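Inhibition of TGF-beta-driven CAGA-GFP reporter expression in HEPG2 cells is measured by cellular GFP fluorescence after 18 h stimulation with 500 pg/mL recombinant TGF-beta in 1% FBS medium at 37 degrees C.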
ATXN viability: Viability Counterscreen for Primary qHTS for Inhibitors of ATXN expression; S2 cells (HEK-293 line with an ATXN2-luciferase reporter) viability, CellTiter-Fluor protease fluorescence, 24 h; Potency, µM (series often up to 56.7 µM), most hits filed as cytotoxic; hit rate 0.49% among 400,000; note: nearly all actives have a fitted effect of over 40% in size
HepG2 tox: qHTS for Inhibitors of TGF-b: Cytotox Counterscreen; HepG2 CAGA-GFP viability, ATP luminescence, 18 h; Potency, µM (top dose mostly 46.1 µM), for inactives: top-dose activity change, negative = cytotoxicity, most hits filed as cytotoxic; hit rate 0.76% among 410,000; AID 588856, 2011
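HepG2 CAGA-GFP cells (1000/well, DMEM with 1% FBS) received compound, then TGF-beta at 500 pg/mL final, and were incubated 18 hours at 37 degrees C. Viability was read by CellTiter-Glo luminescence. Media-only wells were set as complete cell-killing and DMSO as no toxicity.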
HT1080-NT tox: qHTS for induction of synthetic lethality in tumor cells producing 2HG: qHTS for the HT-1080-NT fibrosarcoma cell line. HT-1080-NT fibrosarcoma viability, CellTiter-Glo ATP luminescence, 48 h. Potency, µM (doses to about 46.1 µM), inactives show at the highest dose activity, negative = less viability, actives largely listed as cytotoxic. hit rate 1.6% among 360,000. AID 686970, 2013;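 note: NT is the 2HG producing partner of a matched IDH1 knockdown line; 0% = DMSO-treated cells and -100% = media-only wells without cells; nearly all actives have a fitted effect of over 55% in size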
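A 48-hour cytotoxicity screen used HT-1080-NT cells plated 2 hours before compound delivery. ATP-based CellTiter-Glo luminescence measured viability, normalized to DMSO and no-cell controls.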
ATXN2 expr inh: Primary qHTS for Inhibitors of ATXN expression | Potency, µM (highest dose often 57 µM), for inactives: top-dose activity change, negative = inhibition, hits mostly inhibitors | hit rate 0.72% among 360,000 | AID 1745845, 2022 | HEK-293 ATXN2-luciferase reporter, luminescence, 24 h; note: % is set by controls: 0 for no effect and ±100 for the full control effect; nearly all actives have a fitted effect of over 55% in size
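qHTS (up to 57 uM final) was run with 24 h compound exposure of reporter cells at 37 °C. Each well was multiplexed: SteadyGlo luminescence measured ATXN2-luciferase expression after a fluorogenic Gly-Phe-AFC viability readout (25 uM final).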
An asterisk follows results filed as active; i = inactive; ? = inconclusive; nt = no result shown; [ ] = remark or other dose. Calls come from the whole dose curve; as a rule, active = well fitted curve in the direction sought with a large enough effect; inconclusive = small, poorly fitted or top-dose-only effect, or another doubt; inactive = no such curve, though single readings can be large; an effect the other way counts as inactive or inconclusive. Potency is the fitted concentration of half-maximal effect.

SMILES	HT1080 IDH1KD tx	TGFb inhibitor	ATXN viability	HepG2 tox	HT1080-NT tox	ATXN2 expr inh
Cc1nc2sc(C(N)=O)c(N)c2c(-c2ccc(Br)cc2)c1C(=O)Nc1ccc(Cl)cc1	nt	?	?	-95%	nt	32µM*
COc1cc(-c2nc(C)cnc2C)cc2c1OCCN(C(=O)Cn1nc(-c3ccccc3)c3ccccc3c1=O)C2	nt	nt	i	nt	nt	nt
CN(C)c1ccc(-c2cc(NC=O)c3ncc(-c4ccc(F)c(Cl)c4)n3c2)cc1	?	3%	i	-6%	?	-23%
CC(Nc1oc(-c2ccc(COc3ccccc3)o2)nc1C#N)c1ccccc1 (stereo not drawn)	nt	?	?	11µM*	nt	?
Cc1ccc(NC(=S)Nc2ccc(OC(F)F)c(Cl)c2)cc1Cl	27%	18µM*	i	-45%	6%	?
Cc1ccc(NS(=O)(=O)c2cc(-c3cc(C)no3)ccc2C)c(Cl)c1	nt	-22%	nt	-32%	nt	nt
COc1cccc(Cn2c(Cn3c(-c4cnccn4)nc4ccccc43)nc3ccccc32)c1	-28%	nt	i	nt	2%	-4%
NC(=O)c1ccc2nc(-c3ccc(Oc4ccc(Cl)cc4)cc3)[nH]c2c1	nt	nt	nt	nt	nt	28%
Cc1cccc(Cn2cc(/C=C/[N+](=O)[O-])c3ccccc32)c1	23µM*	7.9µM*	?	-61%	?	-77%
CCCCNc1nc(N)nc(-c2cc(Cl)ccc2O)n1	0%	?	i	-55%	-11%	91%
O=C1c2[nH]nc(-c3ccccc3)c2C(c2ccccc2)N1c1cccc(C(F)(F)F)c1 (stereo not drawn)	nt	?	?	18µM*	nt	?
CC(C)(C(=O)O)c1ccc([C@H](O)CCCN2CCC(C(O)(c3ccccc3)c3ccccc3)CC2)cc1	8%	15%	i	-2%	?	-2%
CCOC(=O)c1c(NC(=O)/C=C/C(=O)O)sc(C)c1-c1ccc(Cl)cc1	23µM*	?	?	18µM*	?	?
CN(C)CCN1C(=O)c2cccc3cc(N)cc(c23)C1=O	nt	nt	nt	nt	nt	5.4µM*
Cc1cc(C)cc(-n2ccnc2SCC(=O)Nc2ccc(C)cc2C)c1	nt	?	i	-38%	nt	-24%
O=C(CCl)N1c2ccccc2Sc2ccc3ccccc3c21	?	14µM*	?	11µM*	18µM*	nt
COc1cc(-c2nc(-c3ccc(NC(=O)c4ccc5c(c4)OCO5)cc3)no2)cc(OC)c1OC	5.2µM*	?	32µM*	-57%	4.6µM*	?
O=C(CCl)NCc1cc(-c2ccc(Cl)cc2)no1	9.2µM*	?	?	-36%	12µM*	?
CCOc1ccc(C2c3c(-c4ccc(C)cc4)n[nH]c3C(=O)N2c2ccc(Cl)cc2)cc1 (stereo not drawn)	nt	4.5µM*	nt	13µM*	nt	-28%
CCOc1c(Br)cc(CNc2ccc3c(c2)OCCO3)cc1OC	1.2µM*	?	i	-11%	2.9µM*	-10%
CCC(CN)=C(c1ccccc1)c1ccccc1	nt	nt	i	nt	nt	?
CCN(CC)C(=O)Cn1ncc2c([nH]c3ccc(C)cc32)c1=O	nt	4%	i	-4%	nt	10%
Cc1cc(O)cc(O)c1/C=N/NC(=O)c1ccc2c(c1)OCCO2	13µM*	-1%	i	-18%	?	nt
CCc1ccccc1N(C(=O)CNC(=O)c1ccco1)C(C(=O)NC1CCCC1)c1cccnc1 (stereo not drawn)	28%	-10%	i	-1%	19%	-14%
O=C(/C(=C/c1ccc(Cl)cc1)c1nc2ccccc2[nH]1)c1ccccc1	4.1µM*	5µM*	nt	2.5µM*	2.9µM*	?
SMILES	HT1080 IDH1KD tx	TGFb inhibitor	ATXN viability	HepG2 tox	HT1080-NT tox	ATXN2 expr inh
CCN1CCN(C(=O)c2sc3ncnc(NCC4CCCO4)c3c2C)CC1 (stereo not drawn)	nt	nt	i	nt	nt	nt
CN(c1ccccc1)C1CCCCC1NS(=O)(=O)c1ccc(Cl)cc1 (stereo not drawn)	?	11µM*	?	-83%	-21%	nt
O=C(N/N=C/c1ccc([N+](=O)[O-])s1)C(O)c1ccccc1 (stereo not drawn)	?	7.9µM*	?	7.9µM*	?	?
Cc1ccc(-n2sc3cc(F)ccc3c2=O)c(C)c1	?	?	22µM*	11µM*	?	?
COc1cc2nc(N3CCOCC3)nc(NC3CCN(C)CC3)c2cc1OC	-16%	nt	nt	nt	2%	nt
COc1ccc(NC(=O)CSc2nc(-c3cccs3)cc(C(F)(F)F)n2)cc1OC	nt	?	i	-8%	nt	-23%
COc1cccc2c(N/N=C/c3ccccc3)cc(C)nc12	0%	2%	i	33%	-2%	-35%
COc1ccc(CNC(=O)C2CC(c3ccc(OC)cc3)=NO2)cc1 (stereo not drawn)	-9%	26%	i	2%	-1%	-19%
Oc1c(C(Nc2cccc(C(F)(F)F)c2)c2ccncc2)ccc2cccnc12 (stereo not drawn)	?	-18%	nt	-47%	-29%	?
CC1CN(c2ccc([N+](=O)[O-])c(NCCOc3ccc(Cl)cc3)c2)CC(C)N1 (stereo not drawn)	?	?	nt	14µM*	?	nt
CC1CC(N(C(=O)c2ccccc2Cl)c2ccccc2)c2ccccc2N1 (stereo not drawn)	23µM*	-7%	i	1%	23µM*	-12%
CC(C)c1cc(C(=O)OCC(=O)NC(=O)NCc2ccco2)c(O)c(C(C)C)c1	26µM*	?	?	-89%	23µM*	?
COc1cc2cc(-c3ccc(OC)c(OC)c3C)nc(N)c2cc1OC	1.3µM*	?	?	-41%	8.2µM*	-10%
C[C@H](CO)N1C[C@H](C)[C@@H](CN(C)S(=O)(=O)c2ccc(F)cc2)Oc2ccc(NS(=O)(=O)c3ccc(F)cc3)cc2C1=O	0%	?	?	-72%	9%	-2%
COc1ccc(OC)c2c1C(=O)C(Cl)=C(Cl)C2=O	3.3µM*	3.2µM*	7.9µM*	-103%	?	7.1µM*
